KCNQ2 enhance – potentiators of rat KCNQ2 potassium channel | CHO-K1 KCNQ2, FluxOR thallium flux fluorescence; hits give high values | actives 0.54% (n = 310,000) | Potassium voltage-gated channel subfamily KQT member 2 (Rattus norvegicus), O88943 | AID 2239, 2010 | B-score at 10 µM;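 active = fluorescence ratio B-score at least 3 SD of library B-scores, with initial fluorescence B-score within 3 of them, cut at about 5.3 in these data; same plate scores as AID 2156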;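 note: B-score of peak minus minimum over baseline fluorescence ratio after K+ and Tl+ stimulus; positive B-score means potentiation of KCNQ2 with more thallium influx and brighter signal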
KCNQ2 inh – rat KCNQ2 potassium channel inhibitors, primary screen, cell-based, CHO-K1, FluxOR thallium flux, B-score; B-score at 10 µM; Potassium voltage-gated channel subfamily KQT member 2 (Rattus norvegicus), O88943; actives 1.1% (n = 310,000); 20 min; hits give low values; AID 2156, 2009;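 active = fluorescence ratio B-score at most minus 3 library SDs, with starting brightness B-score within 2 library SDs, cut at about -5.5 in these data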
KCNQ2 inh conf – rat KCNQ2 potassium channel inhibitors, confirmation, cell-based, thallium flux; shares compounds with KCNQ2 inh; KCNQ2-expressing cells, inhibition; hits give low values; activity change, negative = inhibition, % at 10 µM; actives 57% (n = 1,000); AID 493025, 2011;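 note: 0% = vehicle wells and values are ratio percent relative to vehicle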
KCNQ1 spec – human KCNQ1 channel inhibition, counter-screen for KCNQ2 inhibitor project, cell-based, FluxOR thallium flux; AID 493026, 2011; actives 15% (n = 1,000); shares compounds with KCNQ2 inh; activity change, negative = inhibition, % at 10 µM; KCNQ1-expressing cells, FluxOR thallium flux fluorescence; hits give low values;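 active = activity change at least 3 SD of negative controls below their mean in both duplicate wells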;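 note: CHO cells stably transfected with KCNQ1 and depolarized by potassium stimulus; peak minus minimum fluorescence over baseline after thallium addition; 0% = vehicle negative control and -100% = blank without thallium stimulus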
Target sequence (P51787 whole entry, looked up): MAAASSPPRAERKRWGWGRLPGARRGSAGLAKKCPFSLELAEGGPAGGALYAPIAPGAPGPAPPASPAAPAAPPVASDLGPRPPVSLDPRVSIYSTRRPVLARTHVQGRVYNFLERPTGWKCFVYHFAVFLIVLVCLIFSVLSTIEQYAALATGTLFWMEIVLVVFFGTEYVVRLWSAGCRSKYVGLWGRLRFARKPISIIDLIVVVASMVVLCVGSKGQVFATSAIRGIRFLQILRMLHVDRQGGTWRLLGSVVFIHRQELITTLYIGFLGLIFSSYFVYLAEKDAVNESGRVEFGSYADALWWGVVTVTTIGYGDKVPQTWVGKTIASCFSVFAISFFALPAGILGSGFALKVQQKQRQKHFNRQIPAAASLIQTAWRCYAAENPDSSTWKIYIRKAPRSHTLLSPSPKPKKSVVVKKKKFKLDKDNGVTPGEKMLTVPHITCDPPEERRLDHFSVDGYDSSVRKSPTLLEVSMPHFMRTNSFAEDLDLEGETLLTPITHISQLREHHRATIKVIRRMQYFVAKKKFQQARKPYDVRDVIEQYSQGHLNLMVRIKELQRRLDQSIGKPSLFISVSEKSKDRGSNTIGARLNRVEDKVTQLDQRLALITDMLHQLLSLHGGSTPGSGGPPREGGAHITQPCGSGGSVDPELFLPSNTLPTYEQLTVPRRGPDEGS
CHO Tl ctr – thallium flux change in parental CHO cells, counter-screen for KCNQ2 inhibitor project | hits give low values | shares compounds with KCNQ2 inh | activity change, % at 10 µM | actives 14% (n = 1,000) | AID 493029, 2011;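 note: 0% = vehicle negative controls with stimulus buffer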
KCNQ2 patch conf – rat KCNQ2 channel inhibitors, confirmation, cell-based, automated patch clamp, single concentration | shares compounds with KCNQ2 inh | KCNQ2-expressing cells, automated patch clamp current | calls only at 10 µM | actives 49% (n = 550)
* = called active by the depositor; i = inactive; x = not tested or not shown; + = active, no number. Sampled rows, rich in hits. Any-hit rate of the full collection: about 1.6%. Unless noted, the rule behind the calls is not given here.

SMILES	KCNQ2 enhance	KCNQ2 inh	KCNQ2 inh conf	KCNQ1 spec	CHO Tl ctr	others
COc1ccc(CCNC(=O)CN2CCCc3ccccc32)cc1OC	x	i	x	x	x
COc1cc2c(cc1NC(=O)C(c1ccccc1)c1ccccc1)CCCC2	-7.1	-7.1*	-34%*	i	i	KCNQ2 patch conf=+
Cn1c(-c2ccc3c(c2)OCO3)cnc1NCc1cccc(Cl)c1	-9	-9*	i	i	i
CCc1ccccc1NC(=O)/C(=C/c1ccco1)c1ccccc1	-7.7	-7.7*	-29%*	i	i	KCNQ2 patch conf=+
CC(NC(=O)c1ccccc1)C(=O)NC1=NCCS1 (stereo unspecified)	0.56	i	x	x	x
O=C(NC1CCS(=O)(=O)C1)c1cccc(Cl)c1 (stereo unspecified)	x	i	x	x	x
COc1ccc(Br)cc1C(=O)Nc1ccccc1-c1ccccc1	-9.3	-9.3*	-15%*	i	i	KCNQ2 patch conf=i
Cc1cc(C)n(CC(=O)O)c(=O)c1[N+](=O)[O-]	0.51	i	x	x	x
C=CCn1c(NCc2cc(C)ccc2O)nc2ccccc21	-7.1	-7.1*	-16%*	i	i	KCNQ2 patch conf=+
CCc1noc(C)c1C(=O)Nc1ccccc1C(C)(C)C	1.2	i	x	x	x
CCn1c(=O)c(C(=O)NCc2ccccc2Cl)c(O)c2ccccc21	-8.4	-8.4*	-36%*	-37%*	-23%*	KCNQ2 patch conf=i
CCOC(=O)N1CCC(n2c(SCC(=O)NCCC3=CCCCC3)nc3ccccc3c2=O)CC1	-7.5	-7.5*	i	i	i
O=C(NC(=Nc1nc2ccccc2o1)NC(=O)c1ccccc1)c1ccccc1	x	i	x	x	x
Cc1ccc(S(=O)(=O)NCC(C)n2nc(C)cc2C)cc1 (stereo unspecified)	2.7	i	x	x	x
Cc1cccc(N2CCN(S(=O)(=O)c3c(C)[nH]c(C)c3C(=O)N3CCCC3)CC2)c1C	x	i	x	x	x
C/C(=N\NC(=O)CCC(=O)Nc1ccc(C)c(C)c1)c1cccs1	x	i	x	x	x
CC(C)c1ccc(C2CC(=O)c3cnc(N4CCc5ccccc5C4)nc3C2)cc1 (stereo unspecified)	x	i	x	x	x
Cc1nc(NC(=O)C2CC2)sc1C(=O)Nc1ccccc1Cl	x	i	x	x	x
Cc1ccc(CN2CCSc3ccc(C(=O)NC4CCCC4)cc32)cc1	x	i	x	x	x
COC(=O)c1ccc(CNC(=O)C2CCC(=O)N(CCN3CCOCC3)C2)cc1 (stereo unspecified)	x	i	x	x	x
CCOc1ccc(-c2nc(CSCC(=O)NC3CC3)c(C)o2)cc1	0.64	i	x	x	x
COc1ccc(CCC(=O)NCc2ccc3c(c2)OCO3)cc1	3	i	x	x	x
O=C(Nc1cccnc1)c1cc(-c2ccccc2)on1	1.4	i	x	x	x
COc1ccc(C(=O)NC(=S)Nc2ccc(CN3CCOCC3)cc2)cc1OC	x	i	x	x	x
CN(Cc1c(C(=O)N2CCc3ccccc3C2)nc2ccc(Cl)cn12)C(C1CC1)C1CC1	-7.9	-7.9*	-24%*	i	i	KCNQ2 patch conf=+
SMILES	KCNQ2 enhance	KCNQ2 inh	KCNQ2 inh conf	KCNQ1 spec	CHO Tl ctr	others
CCc1nc(N2CCCCC2C(=O)O)c2oc3ccccc3c2n1 (stereo unspecified)	1.4	i	x	x	x
CCOC(=O)Cc1csc(NC(=O)CCCCCN2C(=O)c3ccccc3C2=O)n1	x	i	x	x	x
O=C(/C=C/c1ccccc1Br)c1ccc2c(c1)OCO2	-6.8	-6.8*	i	i	i
CCn1c(SC)nnc1C1CCCN(CC(=O)Nc2ccccc2N2CCOCC2)C1 (stereo unspecified)	x	i	x	x	x
CC1Cc2ccccc2N1C(=O)CNc1ccccc1N1CCCCC1 (stereo unspecified)	-8.4	-8.4*	i	i	i
CC(C)[C@H](NC(=O)OCc1ccccc1)C(=O)OCC(=O)NCCc1ccccc1	-7.1	-7.1*	i	i	i
CC12CCC(C(=O)Nc3ccc(Cl)cc3)([C@H](Br)C1=O)C2(C)C (stereo partly specified)	x	i	x	x	x
CCc1ccc(C(C)NC(=O)/C(C#N)=C\c2cn[nH]c2-c2ccccc2)cc1 (stereo unspecified)	-9.1	-9.1*	i	i	i
COc1ccc(C(=O)NCCN2C(=O)S/C(=C\c3cccnc3)C2=O)cc1[N+](=O)[O-]	0.55	i	x	x	x

From PubChem BioAssay
